Screen size: about 580,000 compounds; about 6,100 (1.1%) were called active. About 15% were inconclusive and are not listed. The list comes from a sample in which actives are over-represented; it also holds similar structures and randomly drawn compounds. Unmarked numbers belong to inactive results. The call rests on the fitted dose curve; in most records, active means well fitted inhibition curve with a large enough effect; inconclusive means small, poorly fitted or top-dose-only effect, or another doubt; inactive means no such curve, though single readings can be large or run the other way.
Biological target: Polyunsaturated fatty acid lipoxygenase ALOX12 (Homo sapiens) (UniProt P18054)
Sequence (P18054 whole entry, looked up): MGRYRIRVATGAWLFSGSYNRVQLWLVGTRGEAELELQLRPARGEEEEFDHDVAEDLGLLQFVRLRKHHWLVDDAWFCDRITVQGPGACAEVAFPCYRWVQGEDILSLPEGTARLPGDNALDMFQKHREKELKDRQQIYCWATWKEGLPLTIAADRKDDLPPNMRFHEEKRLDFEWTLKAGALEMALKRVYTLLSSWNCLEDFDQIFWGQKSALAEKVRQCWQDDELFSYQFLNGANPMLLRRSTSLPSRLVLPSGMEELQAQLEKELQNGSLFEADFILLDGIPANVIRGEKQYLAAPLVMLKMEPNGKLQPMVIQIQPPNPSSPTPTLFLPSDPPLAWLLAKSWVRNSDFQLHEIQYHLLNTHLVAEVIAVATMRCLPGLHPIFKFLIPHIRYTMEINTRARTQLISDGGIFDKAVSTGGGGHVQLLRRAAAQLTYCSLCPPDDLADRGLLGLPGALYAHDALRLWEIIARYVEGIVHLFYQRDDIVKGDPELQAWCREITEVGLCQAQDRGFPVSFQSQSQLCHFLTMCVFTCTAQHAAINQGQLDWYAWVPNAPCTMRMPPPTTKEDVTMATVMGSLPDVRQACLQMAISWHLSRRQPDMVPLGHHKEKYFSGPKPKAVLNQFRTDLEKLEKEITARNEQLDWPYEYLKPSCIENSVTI
Assay: Primary qHTS assay for inhibitors of human arachidonate 12S-lipoxygenase (ALOX12): Round 2
Conditions: purified 12hLO, xylenol orange hydroperoxide absorbance; series mostly up to 108 µM; activity change, negative = inhibition: at the top concentration
Outline: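 Purified human 12hLO at 150 nM in 25 mM Hepes, 0.01% Triton X-100, pH 7.0, preincubated 15 min at room temperature with compound. Reaction started with 40 uM arachidonic acid, 30 min at room temperature. Hydroperoxide measured by Fe-xylenol orange, 573/405 nm absorbance ratio.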
On the % scale 0 is the no-effect control and ±100 the full control effect; potency means the concentration at half of the fitted maximal effect.

Row | Compound | activity change, negative = inhibition | Potency
1 | COc1ccc2cc(/C=C(/CC(=O)O)c3nc4ccccc4s3)ccc2c1 | -87.4% | 
2 | Cc1ccc(-c2nn(-c3ccccc3)cc2/C=C2\SC(=S)N(CCCCCC(=O)O)C2=O)o1 |  | 31.6 µM (active)
3 | O=C(c1cn[nH]c1)N1CC2(CN(Cc3cccc(Cl)c3)CC2COc2ccccc2)C1 (stereo not drawn) | 13.7% [at 176 µM] | 
4 | CCCCS(=O)(=O)CCCCCO | 25.2% | 
5 | O=C(CSc1ncnc2sccc12)c1ccc2c(c1)OCCCO2 | 11.2% | 
6 | O=C(CN(Cc1ccc(Br)cc1)S(=O)(=O)c1ccccc1)NCc1ccncc1 | -7.07% | 
7 | Cc1ccc(C(C)NC(=O)CCc2nc(C(C)C)no2)o1 (stereo not drawn) | 8.08% | 
8 | COc1ccc(CC(=O)N[C@@H](CCSC)c2nc3ccccc3[nH]2)cc1 | -18.9% | 
9 | COCC1CN(C(C)=O)CC12CCN(C(=O)c1n[nH]c(=O)c3ccccc13)CC2 (stereo not drawn) | 36.8% | 
10 | Cc1ccc(Nc2nnc(SCC(=O)c3ccc(Cl)s3)s2)cc1C | 10.8% | 
11 | O=C(CNc1ccccc1)NNC(=O)c1cc(-c2ccccc2)nn1-c1ccccc1 | 7.23% | 
12 | CC(=O)NC1(C)CCN(Cc2cnc(-c3ccc4c(ccn4C)c3)s2)CC1 |  | 39.8 µM (active)
13 | Cc1nc2sccn2c(=O)c1S(=O)(=O)NCCc1ccccc1 | 28.5% | 
14 | Cc1nc(C)c(C(=O)N2CCC(N3C(=O)C4(CCCC4)C3c3ccccc3)CC2)s1 (stereo not drawn) | 58% | 
15 | CSc1nnnn1-c1ccc(C(=O)Nc2ccccc2F)cc1 | 0.435% | 
16 | COC(=O)c1sc(=S)n(-c2ccccc2)c1N |  | 44.7 µM (active)
17 | O=C(O)COc1ccc2c(=O)c(Oc3ccc(Cl)cc3)coc2c1 |  | 12.6 µM (active)
18 | C=CCN(C)C(=O)C[C@@H]1c2nc(NC(=O)c3ccc(C(C)(C)C)cc3)sc2C[C@@H]2[C@](C)(CO)[C@H](O)CC[C@]21C | -2.6% | 
19 | CCOc1c(Br)cc(/C=C/C(=O)c2ccc(OC)c(OC)c2)cc1OC | -4.63% | 
20 | O=C(CNCc1cccs1)Nc1cc(S(=O)(=O)N2CCCC2)ccc1Cl | 2.03% | 
21 | CCOC(=O)C1=C(c2ccccc2)N=C2SCC(=O)N2C1c1ccc(O)c(OC)c1 (stereo not drawn) | 16% | 
22 | Cc1cc(C)cc(-n2ccnc2SCC(=O)Nc2nc3ccccc3s2)c1 | -4.72% | 
23 | CCCCC(CC(C)O)c1n[nH]c(=S)n1-c1ccccc1 (stereo not drawn) | -11.3% | 
24 | O=C(Nc1cccnc1)c1cc(-c2ccc(F)cc2)nc2ccccc12 | -4.09% | 
25 | Cc1cc(C)cc(S(=O)(=O)n2cc3c(=O)n(C)c(=O)n(C)c3n2)c1 | 17.8% | 
26 | Cc1cccc(-c2nc(SCc3ccc(Br)cc3)n3[nH]c(=O)cc3n2)c1 | -26.7% | 
27 | CC(OC(=O)c1cc2cc(F)ccc2s1)C(=O)N1CCNC1=O (stereo not drawn) | -13.9% | 

Row | Compound | activity change, negative = inhibition | Potency
28 | O=C(COc1ccc(F)cc1)Nc1ccc2oc(-c3ccc(F)cc3)nc2c1 | -35.7% | 
29 | COCCN1C(=O)[C@@H]2C[C@@H](CN2C(=O)Nc2ccccc2)Oc2ccccc21 | -7.35% [at 176 µM] | 
30 | CCOC(=O)c1ccc(NC(=O)c2c(NCc3cccs3)sc3c2CCCC3)cc1 | -28.7% | 
31 | CN(C)[C@H]1CCCCN(C(=O)CC2CCN(Cc3ccccc3)CC2)C1 | 1.99% | 
32 | Cc1ccc(NC(=S)Nc2ncccc2C)c(C)c1 |  | 8.91 µM (active)
33 | Cc1ccc(N=C2NC(=O)/C(=C/C=C/c3ccco3)S2)cc1C |  | 10 µM (active)
34 | C=CCNC(=O)N1CC[C@H]2CC(=O)N(c3ccccc3)CC[C@H]2C1 | 0.74% [at 176 µM] | 
35 | O=C(NC(=S)Nc1ccc(S(=O)(=O)Nc2ncccn2)cc1)c1cccc(Br)c1 |  | 20 µM (active)
36 | NC(=O)CN1C(=O)C(O)(CC(=O)c2ccc3c(c2)OCO3)c2ccccc21 (stereo not drawn) | -0.761% | 
37 | COC(=O)CC(NC(=O)c1nn(C)c(=O)c2ccccc12)c1ccc(F)cc1 (stereo not drawn) | -8.65% | 
38 | Cc1oc(-c2nc(C#N)c(N3CCCCCC3)o2)cc1S(=O)(=O)N1CCCCC1 | -3.56% | 
39 | CC(Sc1nc2cc(S(=O)(=O)N3CCCCC3)ccc2o1)C(=O)N1CCc2ccccc21 (stereo not drawn) | 5.52% | 
40 | Cc1cccc(C)c1Nc1nc(-c2ccccc2)cs1 | -68.3% | 
41 | C/C(=N\NC(=S)NCc1ccccc1)c1ccc(Cl)cc1 |  | 31.6 µM (active)
42 | Cc1scc(-c2ccccc2)[n+]1C |  | 17.8 µM (active)
43 | COc1ccc2c(C)c(CC(=O)NCCc3ccccc3)c(=O)oc2c1 | -30.1% | 
44 | CNC(=O)[C@@H](Cc1ccccc1)N1CCC[C@H]1C(=O)N1CCC1 |  | 22.4 µM (active)
45 | O=C(COc1ccc(Cl)cc1Cl)NCCCNC(=O)c1cnccn1 | 0.217% | 
46 | Cc1ccc(N2NC(=O)/C(=C/C=C/c3ccco3)C2=O)cc1C |  | 39.8 µM (active)
47 | Cc1ccc(-c2c3c(=O)n(C)c(=O)n(C)c3cn2-n2cnnc2)cc1 | 209% | 
48 | O=C(Cn1nc2c(cc1=O)CCCCC2)Nc1nc(-c2ccncc2)cs1 | 44% | 
49 | CCN(CC)C(=O)Oc1ccc2c(C)c(-c3ccc(OC)cc3)c(=O)oc2c1 | 55.5% | 
50 | Cc1ccc2cccc(NC(=O)c3ccccc3C)c2n1 | 20.4% | 
51 | O=C(Nc1ccccc1F)c1ccc2c(c1)n(Cc1ccccc1)c(=O)c1ccnn12 | -8.95% | 
52 | O=C(Nc1nc2c(s1)CCCC2)c1ccccc1F | -9.3% | 
53 | O=C(c1ccc2c(c1)OCO2)N1CCC2(C1)C(=O)Nc1ccccc12 (stereo not drawn) | 5.73% [at 6.33 µM] | 

Reference: PubChem BioAssay AID1671190 (National Center for Advancing Translational Sciences (NCATS), 2021)
